The panel holds about 83,000 compounds, 20% with a hit somewhere; the sample as a whole holds those more often.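 Each cell line was grown in a 96-well plate and treated with one concentration of compound for 48 hours. Values below 10 were considered active.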 Values without a mark were called inactive. Activity calls are given as the source filed them.
Experiments:
Assay in all cases: NCI-60 one-dose screen, 48 h (100 = growth as untreated, 0 = no growth, -100 = all killed)
Details in all cases: 10 µM unless noted
DU-145 prostate = system: DU-145 prostate
K-562 leukemia = system: K-562 leukemia
MALME-3M melanoma = system: MALME-3M melanoma
MDA-MB-231 breast = system: MDA-MB-231 breast
RXF 393 renal = system: RXF 393 renal
SF-268 CNS = system: SF-268 CNS
SF-295 CNS = system: SF-295 CNS
SF-539 CNS = system: SF-539 CNS
UACC-257 melanoma = system: UACC-257 melanoma
M14 melanoma = system: M14 melanoma
HCT-15 colon = system: HCT-15 colon
HT29 colon = system: HT29 colon
SNB-75 CNS = system: SNB-75 CNS
SNB-19 CNS = system: SNB-19 CNS
PC-3 prostate = system: PC-3 prostate
SK-MEL-5 melanoma = system: SK-MEL-5 melanoma
UACC-62 melanoma = system: UACC-62 melanoma
LOX IMVI melanoma = system: LOX IMVI melanoma
SK-MEL-28 melanoma = system: SK-MEL-28 melanoma
U251 CNS = system: U251 CNS

Row | Compound | growth (DU-145 prostate) | growth (K-562 leukemia) | growth (MALME-3M melanoma) | growth (MDA-MB-231 breast) | growth (RXF 393 renal) | growth (SF-268 CNS) | growth (SF-295 CNS) | growth (SF-539 CNS) | growth (UACC-257 melanoma) | growth (M14 melanoma) | growth (HCT-15 colon) | growth (HT29 colon) | growth (SNB-75 CNS) | growth (SNB-19 CNS) | growth (PC-3 prostate) | growth (SK-MEL-5 melanoma) | growth (UACC-62 melanoma) | growth (LOX IMVI melanoma) | growth (SK-MEL-28 melanoma) | growth (U251 CNS)
1 | COc1ccc(OC)c(Nc2nc(-c3c(C)nc4sccn34)cs2)c1 | 81.7% | 27.8% | 88.9% | 71.1% | 83.5% | 102% | 52.8% | 75.7% | 81% | 78.6% | 73.6% | 73.6% | 78.4% | 96.9% | 37.6% | 18.8% | 79.6% | 83.4% | 101% | 
2 | Nc1cc2nc3ccccc3oc-2cc1=O | -97.1% (active) | 10.6% | -45.8% (active) | 59.8% | 81.1% | 38.5% | -11.1% (active) | -20% (active) | 31.7% | -83.6% (active) | 18.2% | 38.8% | -86% (active) | 80.8% | 27.8% | -97.9% (active) | -75.2% (active) | -11.4% (active) | -56.2% (active) | 
3 | COc1ccccc1NC(=O)OCC12COCN1COC2 | 112% | 104% | 103% | 102% | 108% | 106% | 103% | 103% | 89.9% | 104% | 97.2% |  | 97.6% | 94.4% | 101% | 99.5% | 99.7% | 107% | 108% | 91.1%
4 | C#CC[C@@H]1C[C@]2(C)[C@H]3CC=C4[C@H]5[C@@H](C)[C@H](C)CC[C@]5(C(=O)NCCCCCCCCN)CC[C@@]4(C)[C@]3(C)CC[C@H]2C(C)(C)[C@H]1OC(C)=O | 41.8% | -23.4% (active) | 66% | 56% | 70.4% | 92.9% |  | 83.8% | 100% | 29.3% | -62.1% (active) | -65.4% (active) | 83.2% | 64.8% | -21.7% (active) | 91.9% | 105% | -52.9% (active) | 103% | -90.8% (active)
5 | Cc1ccc(S(=O)(=O)NC(CCC(=O)Nc2ccc(Cl)cc2)C(=O)Nc2ccc(Cl)cc2)cc1 (configuration not stated) | 45.8% | 2.8% (active) | 14.2% | -5.94% (active) | 22.9% | 38.8% | 10.5% | -20.5% (active) | 45.6% | 32.2% | 18.9% | 14.2% | -17.2% (active) | 14.1% | 17.8% | 21.2% | 2.47% (active) | 6.06% (active) | 64.3% | 
6 | CNCc1ccccc1CN(CC(=O)Nc1ccc2c(c1)CC1(C2)C(=O)Nc2ncccc21)C(=O)C(C)(C)C (configuration not stated) | 112% | 107% | 99.5% | 108% | 126% | 101% | 106% | 100% | 102% | 98.7% | 111% |  | 83.2% | 103% | 98% | 103% | 99.8% | 97.4% |  | 103%
7 | COc1cc2nccc(Oc3ccc(NC(=O)C4(C(=O)Nc5c(F)cc(F)cc5F)CC4)cc3)c2cc1Oc1ccc(N)cn1 | 80.7% | 7.69% (active) | 59% | 65.9% | 65.8% | 55.5% | 30.6% | 21.2% | 53.8% | 56.9% | 45.5% | 34.8% | 21.7% | 78.7% | 51.5% | 29% | 24.4% | 49.4% |  | 
8 | Oc1ccc(Nc2ncnc3c2sc2ncccc23)cc1 | 17.2% | 38.2% | 60.6% | 64.4% | 35.3% | 23.7% | 15.1% | 5.87% (active) | 36.4% | -19% (active) | 50.9% |  | 40.9% | 27.6% | 47.4% | 27.7% | 3.13% (active) | 8.47% (active) | 65.7% | 24.4%
9 | CCCc1n(Cc2ccc3ccccc3n2)cc[n+]1Cc1ccc2ccccc2n1 | 51.2% | 12.8% | 12.5% | 17.8% | 48.7% | 27.8% | 59.9% | 31.2% | -11.5% (active) | 37.2% | 95.7% |  | 19.5% | 19.1% | 24.8% | -49% (active) | 1.66% (active) | 18% | 19.3% | 20.6%
10 | CCCCCCCCCCCCCCCc1cc(O)ccc1[N+](=O)[O-] | 104% | 67.7% | 96.4% | 69.2% | 95% | 91.6% | 94.3% | 103% | 87.3% | 93.1% | 73.7% | 107% | 83.1% | 99.9% | 59.5% | 76.1% | 67.9% | 98% | 102% | 
11 | COC(=O)C(C)NC1=C(Cl)C(=O)C(NC(C)C(=O)OC)=C(Cl)C1=O (configuration not stated) | 101% | 109% | 72.2% | 94.6% | 101% | 102% | 99% | 107% | 86.4% | 103% | 92.6% |  | 86% | 94% | 92% | 79.2% | 99.8% | 91.1% | 111% | 98%
12 | Cc1ccc(Nc2nc(NCCO)c3ccccc3n2)cc1C | -14.6% (active) | 11.1% | 43.8% | 12.6% | 42.5% | 20.1% |  | 7% (active) | 62% | 24.4% | 15.6% | 12.9% | 39.6% | 57% | 35.7% | -18.6% (active) | 35.7% | 8.62% (active) | 52.5% | 15.1%
13 | COCCOCCOCc1n(Cc2ccc3ccccc3n2)c2ccccc2[n+]1Cc1ccc2ccccc2c1 | 24.6% | 2.47% (active) | -7.52% (active) | 8.58% (active) | -19.9% (active) | 20% | -12.3% (active) | 15.8% | -8.67% (active) | -0.723% (active) | 78.3% | -4.5% (active) | -5.72% (active) | 11.6% | 5.71% (active) | -94.1% (active) | -38.5% (active) | -76% (active) | 8.66% (active) | 
14 | COc1ccc(/C=C(/C(=O)N2CCN(c3ccccc3)CC2)c2cc(OC)c(OC)c(OC)c2)cc1O | 4.21% (active) | 6.23% (active) | 60% | 19.5% | 20.4% | 36.9% | 7.72% (active) | -10.8% (active) | 58.1% | 3.13% (active) | 12.8% | 48.4% | 67.8% | 27.1% | 23.4% | -13.7% (active) |  | 14.7% | 62.3% | 8.04% (active)
15 | CN1CCN(Cc2ccc(NC(=O)c3cccc(C#Cc4cnc(N)c5ncccc45)c3F)cc2C(F)(F)F)CC1 | -72.4% (active) | -19.7% (active) | -78.9% (active) | -74.2% (active) | -76.5% (active) | 67.2% | 85.3% | -29% (active) | -61.6% (active) | -76.4% (active) | -57.2% (active) | -55.5% (active) | 53.9% | 96.4% | 30.7% | 44.1% | 55.5% | -88.8% (active) |  | 

Source: PubChem BioAssay (NCI)
